In PubChem BioAssay (NCI):
This is part of a sample that, as a whole, favours compounds with a hit. Of some 79,000 tested, about 15% had one in any assay. The source made the active and inactive calls. No stated cut-off is given here; in the data, active means growth inhibition above about 70%; inactive means the rest.

How the values were obtained:
[1] = NCI Yeast Anticancer Drug Screen. Data for the rad52 strain (AID 147);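 further: 0% = growth of vehicle-treated control cultures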; conditions: S. cerevisiae rad52 mutant growth inhibition, stronger effect = higher value
In short: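 DNA repair-defective yeast; compound exposure; growth scored against vehicle controls.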

[2] = NCI Yeast Anticancer Drug Screen. Data for the wt1 strain (AID 149);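 further: 0% = growth of vehicle-treated wt1 cultures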; conditions: S. cerevisiae wt1 strain (SPY 50644) growth inhibition, stronger effect = higher value
In short: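 wt1 strain grown with compound or vehicle; inhibition taken from the growth difference.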

[3] = NCI Yeast Anticancer Drug Screen. Data for the rad50EPP+ strain (AID 151);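 further: 0% = growth of vehicle-treated control cultures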; conditions: S. cerevisiae rad50 mutant strain, stronger effect = higher value
In short: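 rad50EPP+ yeast treated with test compounds. Readout: growth vs vehicle control.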

[4] = NCI Yeast Anticancer Drug Screen. Data for the mgt1 strain (AID 153); conditions: S. cerevisiae mgt1 mutant growth inhibition, stronger effect = higher value
In short: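 Growth inhibition relative to vehicle controls was scored for the mgt1 yeast strain after compound exposure.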

[5] = NCI Yeast Anticancer Drug Screen. Data for the mec2-1 strain (AID 157); conditions: S. cerevisiae mec2-1 strain, stronger effect = higher value
In short: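 Growth inhibition is read against vehicle-treated controls after compound exposure of the mec2-1 yeast strain, which is defective in DNA damage repair or cell cycle control.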

[6] = NCI Yeast Anticancer Drug Screen. Data for the rad14 strain (AID 159);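 further: 0% = growth of vehicle-treated control cultures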; conditions: S. cerevisiae rad14 strain growth inhibition, stronger effect = higher value
In short: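 DNA repair-defective yeast, compound-exposed; % growth inhibition derived by comparison with vehicle-treated controls.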

[7] = NCI Yeast Anticancer Drug Screen. Data for the sgs1 mgt1 strain (AID 161);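 further: 0% = growth of cultures given vehicle only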; conditions: S. cerevisiae sgs1 mgt1 strain, stronger effect = higher value
In short: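 Compounds are added to genetically altered yeast, and growth is compared with cultures given vehicle alone to give percent inhibition.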

[8] = NCI Yeast Anticancer Drug Screen. Data for the CLN2oe strain (AID 163);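 further: 0% = growth of vehicle-only control cultures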; conditions: S. cerevisiae CLN2oe strain, stronger effect = higher value
In short: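 Compound-treated yeast; growth vs vehicle ctrl = % inhibition. Genetically altered strain (cell-cycle control).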

[9] = NCI Yeast Anticancer Drug Screen. Data for the cln2 rad14 strain (AID 165);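 further: 0% = growth equal to vehicle treated cultures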; conditions: S. cerevisiae cln2 rad14 strain, stronger effect = higher value
In short: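 Growth inhibition, relative to vehicle-treated controls, is the read-out. The test organism is a yeast strain with defined genetic alterations, cln2 rad14.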

[10] = NCI Yeast Anticancer Drug Screen. Data for the bub3 strain (AID 167); conditions: S. cerevisiae bub3 mutant strain, stronger effect = higher value
In short: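 In this screen, a yeast mutant lacking normal mitotic checkpoint function is challenged with compound. Relative growth versus vehicle gives the inhibition value.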

[11] = NCI Yeast Anticancer Drug Screen. Data for the wt2 strain (AID 169);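 further: 0% = growth of vehicle-treated yeast cultures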; conditions: S. cerevisiae wt2 strain growth inhibition, stronger effect = higher value
In short: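 Compound exposure of yeast; growth compared with vehicle controls; inhibition reported.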

[12] = NCI Yeast Anticancer Drug Screen. Data for the mlh1 strain (AID 171);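 further: 0% = growth of vehicle-treated control cultures of the same strain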; conditions: S. cerevisiae mlh1 strain growth inhibition, stronger effect = higher value
In short: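 Compounds are applied to a genetically altered yeast strain, and its growth is compared with that of vehicle-treated cultures to give percent inhibition.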

[13] = NCI Yeast Anticancer Drug Screen. Data for the sgs1 strain (AID 173);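 further: 0% = growth of vehicle-only control cultures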; conditions: S. cerevisiae sgs1 mutant, stronger effect = higher value
In short: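 Compounds applied to genetically altered yeast; growth compared with vehicle-treated cultures to give % inhibition.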

[14] = NCI Yeast Anticancer Drug Screen. Data for the mlh1 rad18 strain (AID 175); conditions: S. cerevisiae mlh1 rad18 strain growth inhibition, stronger effect = higher value
In short: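 Cells of a genetically altered yeast strain, deficient in DNA damage repair, were treated with compound. Their growth was then compared with that of vehicle-treated cultures to give inhibition.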

[15] = NCI Yeast Anticancer Drug Screen. Data for the rad18 strain (AID 177); conditions: S. cerevisiae rad18 mutant growth inhibition, stronger effect = higher value
In short: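 Compounds are applied to a repair-deficient yeast strain, and growth is compared with that of vehicle-treated cultures to give percent inhibition.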

[16] = NCI Yeast Anticancer Drug Screen. Data for the rad50 strain (AID 155);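 further: 0% = growth of vehicle-only cultures of the same strain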; conditions: S. cerevisiae rad50 strain growth inhibition, stronger effect = higher value
In short: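 DNA repair mutant yeast, compound exposure, growth read-out; inhibition is taken relative to vehicle.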

[17] = at 5.0 µM (retest, dose inferred, filed as 0.5)
[18] = at 50.0 µM (retest, dose inferred, filed as 5.0)

Measured: growth inhibition

CCOC(=O)C1([Se]c2ccccc2)CCCC1=O (stereo not drawn)
active: [1]; at 100.0 µM 92% | [2]; at 100.0 µM 91% | [3]; at 33.0 µM 87% | [3]; at 100.0 µM 96% | [4]; at 100.0 µM 85% | [5]; at 50.0 µM 71.8% | [6]; at 100.0 µM 94% | [7]; at 50.0 µM 84.2% | [9]; at 50.0 µM 73.2% | [10]; [18] 82% | [10]; at 50.0 µM 81.2% | [10]; at 100.0 µM 90% | [11]; at 100.0 µM 88% | [12]; at 100.0 µM 83% | [13]; at 33.0 µM 75% | [13]; at 100.0 µM 97% | [14]; [18] 87% | [14]; at 50.0 µM 76.6% | [15]; at 100.0 µM 91%
inactive: [1]; at 1.2 µM 11% | [1]; at 3.7 µM 28% | [1]; at 11.0 µM 40% | [1]; at 33.0 µM 53% | [2]; at 1.2 µM 16% | [2]; at 3.7 µM 19% | [2]; at 11.0 µM 24% | [2]; at 33.0 µM 50% | [3]; at 1.2 µM -7% | [3]; at 3.7 µM 14% | [3]; at 11.0 µM 44% | [4]; at 1.2 µM -4% | [4]; at 3.7 µM -5% | [4]; at 11.0 µM 4% | [4]; at 33.0 µM 32% | [5]; at 1.2 µM 1% | [5]; at 3.7 µM -6% | [5]; [17] -18% | [5]; at 11.0 µM 9% | [5]; at 33.0 µM 30% | [5]; [18] 43% | [5]; at 100.0 µM -11% | [6]; at 1.2 µM -9% | [6]; at 3.7 µM 1% | [6]; at 11.0 µM -11% | [6]; at 33.0 µM 25% | [7]; [17] -3% | [7]; [18] 59% | [8]; at 1.2 µM 2% | [8]; at 3.7 µM 6% | [8]; at 11.0 µM 16% | [8]; at 33.0 µM 11% | [8]; at 100.0 µM 68% | [9]; [17] 14% | [9]; [18] 52% | [10]; at 1.2 µM -4% | [10]; at 3.7 µM 0% | [10]; [17] 10% | [10]; at 11.0 µM -13% | [10]; at 33.0 µM 13% | [11]; at 1.2 µM 2% | [11]; at 3.7 µM 21% | [11]; at 11.0 µM 22% | [11]; at 33.0 µM 49% | [12]; at 1.2 µM 8% | [12]; at 3.7 µM 6% | [12]; at 11.0 µM 33% | [12]; at 33.0 µM 58% | [13]; at 1.2 µM 22% | [13]; at 3.7 µM 42% | [13]; at 11.0 µM 56% | [14]; [17] 34% | [15]; at 1.2 µM 9% | [15]; at 3.7 µM 21% | [15]; at 11.0 µM 30% | [15]; at 33.0 µM 65%

O=[N+]([O-])c1ccc(C=Cc2ccccc2)cc1.[C-]#[O+].[C-]#[O+].[C-]#[O+].[Cr]
active: [1]; at 11.0 µM 70% | [1]; at 33.0 µM 88% | [1]; at 100.0 µM 82% | [2]; at 100.0 µM 79% | [3]; at 33.0 µM 71% | [16]; at 33.0 µM 83% | [16]; [18] 95% | [16]; at 50.0 µM 76.9% | [16]; at 100.0 µM 79% | [5]; at 33.0 µM 71% | [5]; [18] 86% | [5]; at 50.0 µM 79.8% | [5]; at 100.0 µM 72% | [6]; at 33.0 µM 83% | [6]; at 100.0 µM 82% | [7]; [18] 95% | [8]; at 100.0 µM 70% | [9]; [18] 91% | [9]; at 50.0 µM 70.9% | [10]; [18] 91% | [10]; at 100.0 µM 82% | [11]; at 33.0 µM 80% | [11]; at 100.0 µM 83% | [12]; at 100.0 µM 71% | [13]; at 33.0 µM 91% | [13]; at 100.0 µM 88% | [14]; [18] 96% | [15]; at 1.2 µM 70% | [15]; at 3.7 µM 93% | [15]; at 11.0 µM 94% | [15]; at 33.0 µM 89% | [15]; at 100.0 µM 86%
inactive: [1]; at 1.2 µM 8% | [1]; at 3.7 µM 28% | [2]; at 1.2 µM -2% | [2]; at 3.7 µM -1% | [2]; at 11.0 µM 1% | [2]; at 33.0 µM 65% | [3]; at 1.2 µM 10% | [3]; at 3.7 µM 32% | [3]; at 11.0 µM 62% | [3]; at 100.0 µM 67% | [16]; at 1.2 µM 6% | [16]; at 3.7 µM 18% | [16]; [17] 39% | [16]; at 11.0 µM 54% | [5]; at 1.2 µM 0% | [5]; at 3.7 µM 1% | [5]; [17] 5% | [5]; at 11.0 µM 8% | [6]; at 1.2 µM 3% | [6]; at 3.7 µM 12% | [6]; at 11.0 µM 53% | [7]; [17] 44% | [7]; at 50.0 µM 66% | [8]; at 1.2 µM -3% | [8]; at 3.7 µM -9% | [8]; at 11.0 µM -16% | [8]; at 33.0 µM 69% | [9]; [17] 10% | [10]; at 1.2 µM 2% | [10]; at 3.7 µM 10% | [10]; [17] -19% | [10]; at 11.0 µM 2% | [10]; at 33.0 µM 67% | [10]; at 50.0 µM 69.5% | [11]; at 1.2 µM -1% | [11]; at 3.7 µM -1% | [11]; at 11.0 µM 7% | [12]; at 1.2 µM -1% | [12]; at 3.7 µM -1% | [12]; at 11.0 µM 9% | [12]; at 33.0 µM 65% | [13]; at 1.2 µM 9% | [13]; at 3.7 µM 30% | [13]; at 11.0 µM 66% | [14]; [17] 68% | [14]; at 50.0 µM 62.1%
